Whole data set: some 1,100 compounds, median “Renilla luciferase signal (cell health) relative to plate median” near 0.97, cut for the highest 2% near 1.6. What follows is part of a selection rich in the highest values, with near analogues and random picks from the rest.
Tested on: HEK293T (UBE3A T485A transfected, BAR Wnt reporter)
Test: Renilla luciferase signal (cell health) relative to plate median (fold (linear ratio)); higher = higher Renilla signal
Conditions: 24 h
Summary of the method: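 HEK293T cells were grown in DMEM with 10% FBS at 37°C and 5% CO2, at 4500 cells/well in white 384-well plates. They were transfected with a BAR firefly luciferase Wnt reporter, TK-Renilla and an expression plasmid using Fugene 6. Four hours later, robots dosed the chemicals at 0.01–100 uM for 24 h, followed by Dual-Glo luciferase readout. Wnt activity (firefly/Renilla ratio) and cell health (raw Renilla) were median-centred per plate, averaged over four biological replicates.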

Compound | Renilla luciferase signal (concentration: 0.1 uM) | Renilla luciferase signal (concentration: 1 uM) | Renilla luciferase signal (concentration: 10 uM) | Renilla luciferase signal (concentration: 100 uM) | Renilla luciferase signal (concentration: 0.01 uM)
Clc1ccccc1Cl [1,2-Dichlorobenzene] | 1.14 | 0.945 | 1.05 | 1.27 | –
Nc1c(Cl)c(Cl)nc(C(=O)O)c1Cl [Picloram] | 0.925 | 1.11 | 1.09 | 1.33 | 1.22
O=[N+]([O-])/N=C1\NCCN1Cc1ccc(Cl)nc1 [Imidacloprid] | 1.11 | 0.934 | 0.949 | 1.15 | 0.993
ClC(Cl)c1ccccc1 [Benzal chloride] | 1.11 | 0.929 | 1.12 | 1.15 | –
COP(=O)(NC(C)=O)SC (stereo not drawn) [Acephate] | 0.825 | 0.95 | 1 | 1.52 | 0.777
CC1(c2ccc(Oc3ccccc3)cc2)OC(=O)N(Nc2ccccc2)C1=O (stereo not drawn) [Famoxadone] | 1.08 | 1.07 | 0.383 | 1.15 | 1.07
CCCOC/C(=N\c1ccc(Cl)cc1C(F)(F)F)n1ccnc1 [Triflumizole] | 0.937 | 0.992 | 0.929 | 1.45 | 0.984
Nc1ccc(/N=N/c2ccccc2)cc1 [4-Aminoazobenzene] | 0.476 | 0.565 | 0.351 | 0.181 | –
C1=CCCC=CCCC=CCC1 [1,5,9-Cyclododecatriene] | 0.691 | 0.775 | 0.813 | 1.02 | –
c1cc2c3c(cccc3c1)CC2 [Acenaphthene] | 1.17 | 1.26 | 1.14 | 1.68 | –
CCC(=O)C(CC(C)N(C)C)(c1ccccc1)c1ccccc1.Cl (stereo not drawn) [Methadone hydrochloride] | 1.01 | 1.01 | 1.07 | 0.142 | –
c1nc[nH]n1 [1H-1,2,4-Triazole] | 0.873 | 0.956 | 0.885 | 1.12 | –
CNC(=S)[S-].O.O.O.[Na+] [Metam-sodium hydrate] | 1.02 | 1.07 | 1.06 | 1.67 | 1.32
OCCCBr [3-Bromo-1-propanol] | 0.865 | 0.896 | 0.988 | 0.976 | –
CCC(=O)O[C@H]1CC[C@H]2[C@@H]3CCC4=CC(=O)CC[C@]4(C)[C@H]3CC[C@]12C [Testosterone propionate] | 0.869 | 0.772 | 0.878 | 1.11 | –
CN(C)c1ccc(C(=O)c2ccc(N(C)C)cc2)cc1 [Michler's ketone] | 1.09 | 1.03 | 0.702 | 0.267 | –
CC(C)=CC1C(C(=O)OCc2coc(Cc3ccccc3)c2)C1(C)C (stereo not drawn) [Resmethrin] | 1.04 | 0.974 | 1.01 | 0.166 | 1.12
CC1(C)C(C=C(Cl)Cl)C1C(=O)OC(C#N)c1ccc(F)c(Oc2ccccc2)c1 (stereo not drawn) [Cyfluthrin] | 1.31 | 1.27 | 0.975 | 1.1 | 1.01
NS(=O)(=O)C(F)(F)C(F)(F)C(F)(F)C(F)(F)C(F)(F)C(F)(F)C(F)(F)C(F)(F)F | 0.448 | 0.567 | 0.447 | 0.0943 | –
CCC[CH2][Sn]([Cl])([CH2]CCC)[CH2]CCC [Tributyltin chloride] | 0.598 | 0.574 | 0.235 | 0.0217 | –
Clc1cccc(Cl)c1Cl [1,2,3-Trichlorobenzene] | 1.21 | 0.959 | 1.18 | 1.43 | –

Compound | Renilla luciferase signal (concentration: 0.1 uM) | Renilla luciferase signal (concentration: 1 uM) | Renilla luciferase signal (concentration: 10 uM) | Renilla luciferase signal (concentration: 100 uM) | Renilla luciferase signal (concentration: 0.01 uM)
Cc1nc(N(C)C)nc(OC(=O)N(C)C)c1C [Pirimicarb] | 1.09 | 1.1 | 1.21 | 2.4 | 1.09
CNC(=O)/C=C(\C)OP(=O)(OC)OC [Monocrotophos] | 0.815 | 0.785 | 0.826 | 1.45 | 0.824
O=C(O)CCCOc1ccc(Cl)cc1Cl | 0.895 | 0.898 | 0.957 | 1.44 | 1.02
Brc1ccc(Oc2ccccc2)cc1 [p-Bromodiphenyl ether] | 0.896 | 0.914 | 0.837 | 0.987 | –
C#CCN1C(=O)COc2cc(F)c(N3C(=O)C4=C(CCCC4)C3=O)cc21 [Flumioxazin] | 1.14 | 0.954 | 1.11 | 0.949 | 1.13
CN(C)c1nc(=O)n(C2CCCCC2)c(=O)n1C [Hexazinone] | 0.839 | 0.85 | 0.916 | 1.2 | 0.842
CCOC(=O)C(Cl)Cc1cc(-n2nc(C)n(C(F)F)c2=O)c(F)cc1Cl (stereo not drawn) [Carfentrazone-ethyl] | 1.11 | 0.895 | 0.956 | 1.9 | 0.995
Cc1ccc(/N=C/N(C)/C=N/c2ccc(C)cc2C)c(C)c1 [Amitraz] | 1.17 | 1.06 | 1.21 | 0.0374 | 1.29
O=C(O)C(F)(F)C(F)(F)C(F)(F)C(F)(F)C(F)(F)C(F)(F)C(F)(F)F | 0.781 | 0.834 | 0.9 | 1.9 | 0.983
O=C(O)COc1nc(Cl)c(Cl)cc1Cl [Triclopyr] | 0.979 | 0.95 | 1.02 | 1.84 | 0.99
CCOc1nc(F)cc2nc(S(=O)(=O)Nc3c(Cl)cccc3Cl)nn12 [Diclosulam] | 0.741 | 1.03 | 0.878 | 0.911 | 0.684
Nc1ccc(Cc2ccc(N)cc2)cc1 [4,4'-Methylenedianiline] | 0.803 | 0.812 | 0.825 | 0.725 | –
O=C(O)c1c(Cl)ccc2cc(Cl)cnc12 [Quinclorac] | 1.11 | 0.984 | 1.04 | 1.88 | 1.12
COC(=O)NS(=O)(=O)c1ccc(N)cc1 [Asulam] | 1.11 | 0.923 | 0.97 | 2 | 1.08
Cc1cc(Cl)ccc1OCC(=O)O | 1.19 | 1.09 | 1.12 | 1.34 | 1.11
NCCO.O=C(O)c1nc(Cl)ccc1Cl [Clopyralid-olamine] | 1.18 | 1.06 | 1.2 | 1.53 | 1.41
O=C([O-])C(F)(F)C(F)(F)C(F)(F)C(F)(F)C(F)(F)C(F)(F)C(F)(F)F.[NH4+] [PFOA, ammonium salt] | 0.839 | 0.971 | 0.797 | 0.224 | –
CC(C)(C)c1ccccc1O [2-tert-Butylphenol] | 0.823 | 0.913 | 0.724 | 0.378 | –
CCC(C)C1OC2(C=CC1C)CC1CC(CC=C(C)C(OC3CC(OC)C(OC4CC(OC)C([NH2+]C)C(C)O4)C(C)O3)C(C)C=CC=C3COC4C(O)C(C)=CC(C(=O)O1)C34O)O2.O=C([O-])c1ccccc1 (stereo not drawn) [Emamectin benzoate] | 1.08 | 0.877 | 0.0929 | 0.0231 | 1.02
Nc1c(Cl)c(F)nc(OCC(=O)O)c1Cl [Fluroxypyr] | 1.05 | 0.92 | 1.02 | 1.09 | 1.01
O=C(O)COc1ccc(Cl)cc1Cl [2,4-Dichlorophenoxyacetic acid] | 1 | 0.995 | 1.02 | 1.69 | 1.31

Compound | Renilla luciferase signal (concentration: 0.1 uM) | Renilla luciferase signal (concentration: 1 uM) | Renilla luciferase signal (concentration: 10 uM) | Renilla luciferase signal (concentration: 100 uM) | Renilla luciferase signal (concentration: 0.01 uM)
COP(=S)(OC)SCN1C(=O)c2ccccc2C1=O [Phosmet] | 0.82 | 0.838 | 0.713 | 0.82 | –
O=[N+]([O-])c1ccccc1 [Nitrobenzene] | 0.931 | 0.977 | 0.817 | 0.932 | –
O=C(O)C(F)(F)C(F)(F)C(F)(F)C(F)(F)C(F)(F)F | 0.973 | 0.941 | 0.896 | 0.93 | –
COC(=O)C(C)Oc1ccc(Oc2ccc(Cl)cc2Cl)cc1 (stereo not drawn) [Diclofop-methyl] | 0.869 | 0.732 | 0.936 | 2.15 | 1.01
CCCCNC(=O)OCC#CI [3-Iodo-2-propynyl-N-butylcarbamate] | 0.986 | 0.947 | 0.822 | 0.0151 | 0.922
C[Si](Cn1cncn1)(c1ccc(F)cc1)c1ccc(F)cc1 [Flusilazole] | 1.08 | 1.03 | 0.986 | 0.258 | 1.03
O=[N+]([O-])c1ccc(Cl)cc1 [1-Chloro-4-nitrobenzene] | 0.98 | 0.976 | 0.993 | 1.1 | –
Cc1[nH]c(=O)n(C(C)(C)C)c(=O)c1Cl [Terbacil] | 0.706 | 0.903 | 0.738 | 1.53 | 0.884
CN/C(=N\[N+](=O)[O-])NCc1cnc(Cl)s1 [Clothianidin] | 0.964 | 0.897 | 1.05 | 1.48 | 0.978
COCCOCCO [Diethylene glycol monomethyl ether] | 1.01 | 0.991 | 1.01 | 1.32 | –
CC(C)[C@H](C(=O)O[C@H](C#N)c1cccc(Oc2ccccc2)c1)c1ccc(Cl)cc1 [Esfenvalerate] | 0.969 | 0.846 | 0.908 | 0.397 | 0.932
CCOP(=O)(SC(C)CC)N1CCSC1=O (stereo not drawn) [Fosthiazate] | 1.07 | 1.19 | 1.21 | 1.7 | 1.08
O=C(Nc1ccc2[nH]ccc2c1)c1cc2cc(F)ccc2n1Cc1cccc(F)c1 | 1.07 | 1.02 | 0.543 | 0.0428 | –
CN=C=S [Methyl isothiocyanate] | 0.902 | 0.962 | 1.06 | 1.71 | 0.842
FC(F)C(F)(F)OCC(Cn1cncn1)c1ccc(Cl)cc1Cl (stereo not drawn) [Tetraconazole] | 1.09 | 0.957 | 0.997 | 0.0289 | 1.01
CNC(=O)Oc1cccc2c1OC(C)(C)C2 [Carbofuran] | 1.05 | 1.01 | 0.953 | 0.523 | –
CNc1cnn(-c2cccc(C(F)(F)F)c2)c(=O)c1Cl [Norflurazon] | 0.78 | 0.77 | 0.879 | 1.28 | 1.06
CCC(C)(C)c1ccc(O)c(C(C)(C)CC)c1 [2,4-Bis(2-methylbutan-2-yl)phenol] | 1.05 | 1.07 | 0.955 | 1.13 | –
Cc1ccccc1[N+](=O)[O-] [2-Nitrotoluene] | 1.24 | 1.08 | 1.14 | 1.33 | –
Cc1ccc(N)cc1N [2,4-Diaminotoluene] | 1.12 | 1.22 | 1.09 | 1.45 | –

Reference: the supplement of paper PMC9254222
